Assay outcomes (PubChem BioAssay)
Fam108B counter: blocks mouse Fam108B hydrolase in RBBP9 counter-screen; recombinant Fam108B, FP-Rh probe fluorescence polarization; inhibition, % at 9.51 µM; 0.33% of 300,000 active; AID 1947;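 active = inhibition above the screen mean inhibition plus 3 SD, computed separately per campaign, cut at about 18% in these data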;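 also: inhibitors lower polarization as less probe binds the enzyme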
PME-1 primary: PME-1 (human) inhibition | 0.53% of 320,000 active | Q9Y570 | recombinant PME-1, FP-Rh probe fluorescence polarization | inhibition, % at 5.9 µM;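 active = inhibition above the campaign mean of all compounds plus 3 SD, cut at about 26% in these data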;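 also: competitive labeling of PME-1 active site by serine hydrolase directed probe; 0% = PME-1 with DMSO and 100% = wells lacking PME-1 enzyme; inhibitors block probe labeling so polarization falls and inhibition rises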
Target sequence (Q9Y570 whole entry, looked up): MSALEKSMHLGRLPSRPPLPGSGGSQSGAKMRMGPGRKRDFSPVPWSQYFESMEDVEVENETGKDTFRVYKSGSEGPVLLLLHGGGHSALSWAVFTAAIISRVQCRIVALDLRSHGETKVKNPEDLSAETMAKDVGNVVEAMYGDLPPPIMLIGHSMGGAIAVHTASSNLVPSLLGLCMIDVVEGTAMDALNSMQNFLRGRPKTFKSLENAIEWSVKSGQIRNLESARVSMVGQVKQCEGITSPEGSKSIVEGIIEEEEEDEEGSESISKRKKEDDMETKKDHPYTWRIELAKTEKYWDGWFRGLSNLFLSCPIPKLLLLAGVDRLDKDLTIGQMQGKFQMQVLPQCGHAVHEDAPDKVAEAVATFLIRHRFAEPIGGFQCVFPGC
PRMT1 FP inh: inhibitors of human PRMT1. Q99873. AID 652257. 1.3% of 370,000 active. recombinant PRMT1, activity-based probe fluorescence polarization. inhibition, % at 2.79 µM;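 active = inhibition above about 21% made by adding two undisclosed values, limit read from the data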
PAD4 FP inh: PAD4 (human) enzyme inhibition. 0.41% of 330,000 active. Q9UM07. inhibition, % at 6.36 µM. recombinant PAD4, RCA probe fluorescence polarization. AID 485272;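 active = percent inhibition above a cutoff equal to the mean of all tested compounds plus 3 SD, cut at about 15% in these data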;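 also: 0% = PAD4 with RCA probe and DMSO and 100% = probe without PAD4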
SIAE primary: blocks human sialic acid acetylesterase; inhibition, % at 9.66 µM; 0.69% of 370,000 active; Q9HAT2; SIAE FP-Rh probe binding, fluorescence polarization;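 active = inhibition above a cutoff: mean of compounds within the control limits plus 3 SD of those, cut at about 17% in these data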;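 also: 0% = plate median of compound wells and 100% = probe without SIAE protein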
TCR-CD3 inh: blocks the human TCR-CD3 interaction; TAMRA-labeled TCR probe fluorescence, biochemical; inhibition, % at 9.4 µM; 0.37% of 360,000 active; in the data active = inhibition above about 19%;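 also: recombinant mutant TCR 2C K166C tagged with TAMRA read by polarization; 0% = receptor in buffer alone and 100% = receptor with positive control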
SIAE confirm: human SIAE inhibition, confirmation; inhibition, % at 9.66 µM; SIAE FP-Rh activity-based probe, fluorescence polarization; 13% of 2,300 active; shares compounds with SIAE primary; AID 1117263;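 active = mean inhibition of the replicates above the hit cutoff set in the primary screen, cut at about 17% in these data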;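 also: 0% = SIAE with DMSO and probe and 100% = probe without SIAE; inhibitors lower polarization as more probe stays unbound to SIAE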
Starred values were filed as active, the others as inactive; x = no result shown. Sampled rows, rich in hits. Any-hit rate of the full collection: about 2.6%.

SMILES	Fam108B counter	PME-1 primary	PRMT1 FP inh	PAD4 FP inh	SIAE primary	TCR-CD3 inh	SIAE confirm
O=C(NNC(=O)c1ccccc1O)c1ccco1	-2	-7	-2	-5	5	6	x
COc1ccc(OC)c(S(=O)(=O)N(CC(=O)NC2CCC(C)CC2)c2cc(C)cc(C)c2)c1 (centres undefined)	x	x	1	x	-4	x	x
Cc1ccccc1CN1CCCCC(NC(=O)c2ccc(Br)cc2)C1=O (centres undefined)	x	x	-4	x	1	x	x
O=C(NC1(O)C(=O)c2ccccc2C1=O)c1ccccc1	9	5	3	7	3	4	x
COc1cc(/C=N\NC(=O)c2ccc(Cn3cc(Br)c([N+](=O)[O-])n3)o2)cc(OC)c1O	13	7	3	2	17*	4	6
Cc1nc(SCC(=O)N2CCN(C(=O)c3cccs3)CC2)c2c(C)c(C)sc2n1	x	x	1	x	17*	-10	0
N#Cc1ccc(/C=C2\CC3(OC(=O)C4CCCC4)CCCN2C3)cc1 (centres undefined)	x	x	-2	x	23*	x	3
CC(C)(C)c1cc(C(=O)C[n+]2ccc(C(=O)NCCCO)cc2)cc(C(C)(C)C)c1O	-4	6	-4	-4	18*	-2	0
O=C(N/N=C/c1c(O)ccc2ccccc12)Nc1ccccc1	11	28*	-2	0	52*	4	49*
COC(=O)C1=CC[C@@H](NC(=O)OC(C)(C)C)[C@H](O)[C@H]1O[Si](C)(C)C(C)(C)C	x	x	0	x	7	x	x
CN=C1S/C(=C/c2cc(C)n(-c3ccc(Cl)cc3F)c2C)C(=O)N1C	x	x	2	x	0	x	x
OC(c1ccccc1)(c1ccccc1)C1CCN(CCCOc2ccncc2)CC1	x	x	-1	x	22*	-3	-1
Cn1c(=O)c2c(SCC(=O)Nc3ccccc3F)nc(-c3ccccc3F)nc2n(C)c1=O	-4	-6	-4	5	23*	3	1
CCC(=O)N(Cc1ccccc1)c1ccccc1C(=O)Nc1cc(OC)ccc1OC	x	x	-5	x	-8	x	x
C/C(=N/NC(=O)CSc1nnc(SCc2ccc(C)cc2)s1)c1cccc(O)c1	x	x	3	x	8	x	x
CN(C)c1ccc(CN(CC2CCCO2)C(=O)c2cc3ccccc3o2)cc1 (centres undefined)	x	x	0	x	20*	5	-1
COc1ccc2c(c1)c(/C=N/Nc1nc3ccccc3[nH]1)c(C)n2C	6	-11	6	4	32*	-6	30*
Cn1c(CCN2CCN(c3ccccn3)CC2)nc2cc(NC(=O)COc3ccccc3)ccc21	-2	-2	2	0	70*	0	1
COC(=O)C1=C(NC(=O)COc2ccc(Cl)cc2Cl)CCS1	2	-2	3	-7	20*	1	-2
Nn1c(SCC(=O)N2CCCC2)nnc1-c1cccs1	x	x	-1	x	17*	1	-1
O=C(CCNC(=O)c1ccc(Br)cc1)Nc1ncccc1O	-4	3	-2	1	24*	6	7
CCCC1CCC2(CCCN2CCOC(=S)Nc2ccccc2OC)CC1 (centres undefined)	x	x	19	x	2	x	x
Cc1ccc(O)c(CP(=O)(c2ccccc2)c2ccccc2)c1	2	5	-1	-4	8	4	x
C/C(=N/NC(=O)c1cc2ccccc2cc1O)c1ccco1	7	0	1	-1	23*	3	0
CCCCOCCCNC(=O)C[C@H]1C[C@@]2(C(=O)OC)C(=C[C@H](C(C)C)O[C@@H]2C2CC2)N(CCC2=CCCCC2)C1=O	x	x	6	x	-8	x	x
SMILES	Fam108B counter	PME-1 primary	PRMT1 FP inh	PAD4 FP inh	SIAE primary	TCR-CD3 inh	SIAE confirm
O=C1CCCN1c1ccc(S(=O)(=O)N2CCCCC2)cc1	-2	8	-1	-3	17*	-9	-1
CCCCOCCCNc1ncnc2c1[nH]c1ccccc12	5	21	-4	-6	18*	-6	4
COc1ccc(Nc2nc(-c3cccc(OC)c3O)nc3ccccc23)cc1	x	x	-3	x	18*	-3	-29
Fc1cccc(NC(=S)N2CCn3cccc3C2c2cccnc2)c1 (centres undefined)	-3	-7	-5	-5	25*	3	-3
N[C@H](C(=O)N1CCC[C@@H]1C(=O)N1CCC2CCN(S(=O)(=O)c3ccccc3)CC21)c1ccccc1 (some centres undefined)	x	x	-3	x	0	x	x
CCCc1cc(=O)[nH]c(SCC(=O)Nc2sccc2C#N)n1	x	x	2	x	17*	-7	3
Cc1cccc(C(=O)NCC(c2ccco2)N2CCc3ccccc32)c1 (centres undefined)	-2	4	1	3	22*	2	9
COc1cccc(/C=C2\CC3(OC(=O)C(C)(C)C)CCCN2C3)c1 (centres undefined)	x	x	-2	x	1	x	x
Cc1nc(C)c(-c2csc(Nc3ccccn3)n2)s1	-1	11	3	5	-1	-5	x
Cc1cccc(NC(=O)Nc2ccccn2)c1C	6	5	-1	-1	-3	6	x
CCOc1ccc(-n2c(SCC(=O)Nc3cc(C)c(NC(=O)c4ccccc4)cc3OC)nnc2-c2ccncc2)cc1	x	x	-1	x	-5	x	x
COC(=O)[C@H](C(C)C)N(CCCc1cn(Cc2ccc(C)cc2)nn1)S(=O)(=O)c1ccccc1Br	x	x	2	x	-5	x	x
CN(Cc1ccccc1F)C(=O)C1C2C=CC3(CN(Cc4ccccc4)C(=O)C13)O2 (centres undefined)	x	x	-7	x	0	x	x
Cc1ccnc(NC(=O)c2cccc(S(=O)(=O)NCc3ccccc3)c2)c1	2	-6	-10	-3	21*	3	-3
COc1ccccc1NCCC(=O)OCC(=O)NCc1ccco1	-2	-2	2	-2	27*	5	4
O=C(CSc1ccc(-c2cccnc2)nn1)N1CCCCCC1	0	-4	0	-5	27*	10	1
COc1ccc(/C=N/n2c(-c3ccccc3)n[nH]c2=S)cc1	0	2	2	0	22*	4	0
O=C(Nc1ccc2ccccc2c1)c1cccc([N+](=O)[O-])c1	-4	17	-4	-2	29*	12	-29
N#Cc1cccc(NC(=O)OC2CCC23CCC(c2ccccc2)CC3)c1 (centres undefined)	x	x	3	x	-16	x	x
CN1C(=O)c2cc(NC(=O)c3ccccc3)ccc2OC[C@H]2O[C@@H](CC(=O)NCC3CC3)CC[C@@H]21	x	x	0	x	5	x	x
